In PubChem BioAssay AID1863 (Southern Research Specialized Biocontainment Screening …, 2009):
The campaign covered roughly 300,000 compounds. About 480 (0.16%) were called active.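 Rule for the calls: active = inhibition over 29.93%, a cutoff 3 SD above the screen mean, later confirmed by dose response; inconclusive = inhibition over 29.93% but no dose response follow-up; inactive = inhibition at most 29.93% or unconfirmed.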 Only a sample is shown. Entries with a potency or affinity are not part of this list.

Assay: PhoP-dependent GFP reporter repression – Salmonella Typhimurium, primary screen (AID 1863);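 note: 0% = low Mg2+ inducing control and 100% = high Mg2+ repressing control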
Details: S. Typhimurium PhoP-regulated promoter GFP reporter, 4 h; at 50 µM; stronger effect = higher value

inhibition, inactive:
COc1cccc(OCc2cc(C(=O)N3CCN(c4ccccc4O)CC3)no2)c1 8.64%
CCCOc1ccc(C(=O)O)cc1 -6.14%
CCOc1ccc(C(=O)C(CCC(CN(C)C)C(=O)c2ccc(OCC)cc2)CN(C)C)cc1 (stereo not given) 17.1%
COCCn1c(SCC(=O)N2CCCCC2)nc2c([nH]c3ccccc32)c1=O -1.34%
O=C(N/N=C/c1ccccc1O)c1ccncc1 -5.2%
O=C(N/N=C/c1cc(Br)c(O)c(Br)c1)c1cccnc1 -1.14%
O=C(N/N=C/c1cc(Br)c(O)c(Br)c1O)c1cccnc1 -3.91%
O=C(N/N=C/c1ccc(O)c([N+](=O)[O-])c1)c1ccncc1 -0.43%
Cc1ccc(C(=O)N/N=C\c2cc3c(cc2Br)OCO3)cn1 1.38%
COc1ccc(C(=O)N/N=C/c2cc(Br)ccc2O)cc1OC -7.66%
O=C(N/N=C/c1ccc(Cl)cc1Cl)c1ccncc1 3.86%
O=C(N/N=C/c1cc(Br)ccc1O)c1ccncc1 3.11%
Cc1nc2c3ccccc3nc(SCC(=O)N3CC(C)CC(C)C3)n2n1 (stereo not given) 4.78%
Cc1ccc2oc(=O)c3cnn(CC(=O)N4CCCc5ccccc54)c3c2c1 -8.23%
Cc1cccc(NC(=O)CNC(=O)N2CC(=O)Nc3ccccc32)c1C -2.45%
Cc1cccc(C(=O)Nc2nnc(SCC(=O)NC3CC3)s2)c1 -3.7%
CS(=O)(=O)N1CCc2ccc(NC(=O)C3CCCO3)cc2C1 (stereo not given) 4.89%
Cc1ccc(S(=O)(=O)/N=C(/c2ccc(F)cc2)N2CCOCC2)cc1 -3.33%
CCOC(=O)C1CCN(c2ncnc3nc[nH]c23)CC1 0.02%
Cc1ccc(OCCC(=O)OCC(=O)Nc2ccccc2)cc1 1.27%
O=C(N/N=C/c1cc(Cl)ccc1O)c1ccc(Br)cc1 4.94%
O=C(N/N=C/c1cc([N+](=O)[O-])ccc1O)C1C2CCCCC21 (stereo not given) -0.31%
O=C(N/N=C/c1coc2ccc(Cl)cc2c1=O)c1ccc(O)cc1 10.4%
O=C(N/N=C/c1cc([N+](=O)[O-])ccc1O)C1CCCCC1 1.18%
O=C(N/N=C/c1coc2ccc(Cl)cc2c1=O)c1ccncc1 7.37%
O=C(N/N=C/c1cccnc1)c1cccc(Cl)c1 -1.41%
CCOc1ccc(CN2CCC(n3nccc3NC(=O)c3ccccc3OC)CC2)cc1 -0.04%
CCCNC(=O)c1ccccc1NS(=O)(=O)c1ccc(OC)c(OC)c1 4.85%
CCc1cc(C(=O)N(CCCOC)c2c(N)n(Cc3ccccc3)c(=O)[nH]c2=O)sc1C -2.51%
CCOC(=O)C(C(=O)OCC)C(C(=O)OCC)N1CCOCC1 (stereo not given) 3.26%
CC1(C)NC(=O)N(CC(O)CN2C(=O)CCC2=O)C1=O (stereo not given) -6.24%
Cn1c2ccccc2c(=O)c2ccc(C#Cc3ccccn3)cc21 0.47%
COc1ccccc1N1CCN(C(c2ccccc2)c2nnnn2CCc2ccccc2)CC1 (stereo not given) 1.99%
Cc1cc(C)n(CCCNC(=O)Cn2nnnc2CN2C[C@@H](C)O[C@@H](C)C2)n1 0.46%
COc1ccccc1NS(=O)(=O)c1ccc(Cl)c(NC(=O)c2sc3cc(Cl)ccc3c2Cl)c1 5.27%
Cc1cc(SCC(=O)N/N=C/c2ccc(O)cc2O)c(C)cc1Br -6.96%
Cc1cc(SCC(=O)N/N=C/c2ccc(O)c(O)c2)c(C)cc1Br -9.61%
CCCCC(c1nnnn1C1CCCC1)N1CCN(C(=O)c2ccco2)CC1 (stereo not given) -4.03%
Cc1cc(C(=O)N/N=C/c2cc([N+](=O)[O-])ccc2O)c2ccccc2n1 18.3%
Cc1cc(C(=O)N/N=C/c2cc(Cl)cc([N+](=O)[O-])c2O)c2ccccc2n1 28.8%
O=C(Nc1ccccc1N1CCN(C(=O)c2ccc(Cl)cc2)CC1)c1cccc(F)c1 2.12%
Cc1ccc(S(=O)(=O)N2CCC(C(=O)NCCN3CCOCC3)CC2)cc1C -3.49%
O=C(c1ccc(Cl)cc1)c1ccc(Oc2cc(NN3CCCCC3)c([N+](=O)[O-])cc2[N+](=O)[O-])cc1 6.36%
CCOc1ccc(C2CC(=O)NC2=O)cc1 (stereo not given) 3.62%
O=C(NCc1nc(-c2ccc(Cl)cc2)no1)c1ccco1 -1.48%
CN1CCN(C(=O)CCN2C(=O)/C(=C\c3ccc(Cl)cc3)SC2=S)CC1 -5.92%
O=C(O)c1ccc(N2C(=O)CC(N3C(=O)/C(=C/c4ccc(Cl)cc4)SC3=S)C2=O)cc1 (stereo not given) 16%
Cc1cccc(C)c1NC(=O)CCCCCC1NC(=O)NC1C (stereo not given) 2.4%
Cc1nn(-c2ccccc2)c(N)c1Sc1ccc([N+](=O)[O-])cc1 0.62%
C=CCn1c(=NC(=O)CN2C(=O)CCC2=O)sc2cc(S(N)(=O)=O)ccc21 17%
CC1CCN(Cc2ccc(-c3nnn(CC(=O)Nc4ccccc4Cl)n3)cc2)CC1 -3.86%
COc1ccccc1N1CCN(C(=O)C(C)CS(=O)(=O)c2ccc3c(c2)NC(=O)CS3)CC1 (stereo not given) -8.13%
O=[N+]([O-])c1cc(-c2ccn[nH]2)ccc1Cl -3.78%
O=[N+]([O-])c1cccc(-c2ccn[nH]2)c1 -3.87%
Cc1cc(C(C)(C)C)ccc1OCCN(C)C -7.47%
CC(C)(C)c1ccc(OCCNCc2ccccc2)cc1 -2.16%
Cc1cc(C(C)(C)C)ccc1OCCOCCN1CCCC1 3.82%
C[N+](C)(CCOc1ccccc1)Cc1ccccc1 (tested in a mixture with another compound) -8.86%
Cc1ccccc1CSc1nnc(-c2ccncc2)n1C 1.82%
COc1ccccc1C(=O)NCCC(=O)NC(C)c1ccc(-n2ccnc2)cc1 (stereo not given) 9.9%
